Source: PubChem BioAssay (NCATS)
Inconclusive results are not listed. Active and inactive are the calls of the source. The call rests on the fitted dose curve; in most records, active means well fitted curve in the direction sought with a large enough effect; inconclusive means small, poorly fitted or top-dose-only effect, or another doubt; inactive means no such curve, though single readings can be large; an effect the other way counts as inactive or inconclusive.

Tested on: not listed separately
Experiment: qHTS Assay for Lipid Storage Modulators (AID 1519)
Conditions: Drosophila S3 cells, BODIPY lipid droplet/cell ratio, laser cytometry; measured here: cell count channel max response; cells loaded with oleic acid
Outline: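 Cells seeded at 5,000 per well were treated with compounds over a concentration series and loaded with oleic acid (400 uM, as added). Lipid droplet fluorescence (488 nm excitation, 500-530 nm channel) was read by laser-scanning cytometry and normalized to 20 uM Triacsin C.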

SMILES | max response [%]
CN(C)CCc1c[nH]c2ccc(CS(=O)(=O)N3CCCC3)cc12 | 19.2
CCCc1cc(C(N)=S)ccn1 | 8.06
CC[C@H](NC(C)C)[C@H](O)c1ccc(O)c2[nH]c(=O)ccc12 | -20.9
O=S(=O)(O)CCS | 14.6
CNNCc1ccc(C(=O)NC(C)C)cc1 | -0.816
CCCCS(=N)(=O)CCC(N)C(=O)O (stereo not drawn) | 23.2
CCCCCCNC(=O)n1cc(F)c(=O)[nH]c1=O | 11.2
CCCCOc1ccc(CC(=O)NO)cc1 | -2.68
Cc1cccc(N(C)C(=S)Oc2ccc3ccccc3c2)c1 | -7.01

Same assay, conditions: Drosophila S3 cells, BODIPY lipid droplet/cell ratio, laser cytometry; measured here: lipid channel max response; cells loaded with oleic acid

SMILES | max response [%]
NC(=O)N1c2ccccc2CC(=O)c2ccccc21 | 19.4
COc1ccc2c(c1)c(CC(=O)OCC(=O)O)c(C)n2C(=O)c1ccc(Cl)cc1 | 10.1
CN1CCCC(n2nc(Cc3ccc(Cl)cc3)c3ccccc3c2=O)CC1 (stereo not drawn) | 2.11
NCCCC(O)(P(=O)(O)O)P(=O)(O)O | 16.4
Nc1[nH]c(=O)ncc1F | 3.39
Clc1ccccc1CN1CCc2sccc2C1 | -18.8
CNS(=O)(=O)Cc1ccc2[nH]cc(CCN(C)C)c2c1 | 52.5
COC(=O)Nc1nc2ccc(C(=O)c3ccccc3)cc2[nH]1 | -17.4
S=P(N1CC1)(N1CC1)N1CC1 | 17.7
C1CCC(C(CC2CCCCN2)C2CCCCC2)CC1 (stereo not drawn) | -21.2
CCN1CCCC1CNC(=O)c1cc(S(N)(=O)=O)ccc1OC (stereo not drawn) | 5.52
O=c1oc2c(O)c(O)cc3c(=O)oc4c(O)c(O)cc1c4c23 | 32.6
Oc1c(Cl)cc(Cl)c2cccnc12 | -27.9
CC1=C(C(=O)O)N2C(=O)[C@@H](NC(=O)C(N)c3ccccc3)[C@H]2SC1 (stereo partly drawn) | -16
COC(=O)Nc1nc2ccc(S(=O)c3ccccc3)cc2[nH]1 (stereo not drawn) | 29.6
CC(=O)CC(c1ccccc1)c1c(O)c2ccccc2oc1=O (stereo not drawn) | 30.9

SMILES | max response [%]
CCOC(=O)c1ccc(OC(=O)CCCCCN=C(N)N)cc1 | -13.1
OC(Cn1cncn1)(Cn1cncn1)c1ccc(F)cc1F | 26.4
CCCOc1ccc(C(=O)OCCN(CC)CC)cc1N | 9.95
COc1ccc(C(=O)CC(=O)c2ccc(C(C)(C)C)cc2)cc1 | -13.6
O=S(=O)(c1cccc2cnccc12)N1CCCNCC1 | 6.29
COC(=O)Nc1nc2ccc(Sc3ccccc3)cc2[nH]1 | 3.98
CN(C)CCc1c[nH]c2ccc(CS(=O)(=O)N3CCCC3)cc12 | 27.5
CCCc1cc(C(N)=S)ccn1 | 15.8
CC[C@H](NC(C)C)[C@H](O)c1ccc(O)c2[nH]c(=O)ccc12 | -21.9
O=S(=O)(O)CCS | 25.1
CNNCc1ccc(C(=O)NC(C)C)cc1 | 0.0882
CCCCS(=N)(=O)CCC(N)C(=O)O (stereo not drawn) | 33.5
CCCCCCNC(=O)n1cc(F)c(=O)[nH]c1=O | 19.7
CCCCOc1ccc(CC(=O)NO)cc1 | -0.905
Cc1cccc(N(C)C(=S)Oc2ccc3ccccc3c2)c1 | -5.23

Biological target: DNA repair nuclease/redox regulator APEX1 (Homo sapiens) (UniProt P27695)
Experiment: qHTS Validation Assay for Inhibitors of the Human Apurinic/apyrimidinic Endonuclease 1 (APE1) (AID 1705;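 further: TAMRA fluorescence gain over two minutes as APE1 cuts a quenched THF abasic duplex; on the % scale 0 is the no-effect control and ±100 the full control effect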)
Conditions: purified APE1 endonuclease activity, fluorescence, titration; series mostly up to 57.1 µM; activity change, negative = inhibition: at the top concentration
Outline: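 Read-out: TAMRA fluorescence (525 nm ex, 598 nm em) from cleavage of a quenched THF abasic-site duplex, 50 nM final; activity taken as intensity change between third and first of three reads 60 s apart.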

DNA repair nuclease/redox regulator APEX1 (Homo sapiens), sequence (P27695 whole entry, looked up): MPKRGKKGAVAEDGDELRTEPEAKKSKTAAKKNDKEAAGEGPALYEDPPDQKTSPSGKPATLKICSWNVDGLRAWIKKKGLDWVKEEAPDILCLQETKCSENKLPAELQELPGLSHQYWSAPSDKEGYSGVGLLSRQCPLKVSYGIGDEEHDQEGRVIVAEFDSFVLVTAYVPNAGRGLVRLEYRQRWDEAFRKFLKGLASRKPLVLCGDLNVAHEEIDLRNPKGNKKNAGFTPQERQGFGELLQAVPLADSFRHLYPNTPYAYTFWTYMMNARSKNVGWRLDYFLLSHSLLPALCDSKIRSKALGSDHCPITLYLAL

SMILES | activity change, negative = inhibition
CC(C)NCC(O)c1ccc(NS(C)(=O)=O)cc1 (stereo not drawn) | 1.39% (inactive)
CCN1CCCC1CNC(=O)c1cc(S(N)(=O)=O)ccc1OC (stereo not drawn) | -4.78% (inactive)
OCc1ccc(-c2nn(Cc3ccccc3)c3ccccc23)o1 | -14.4% (inactive)
CCN(CC)CC#CCOC(=O)C(O)(c1ccccc1)C1CCCCC1 (stereo not drawn) | -5.26% (inactive)
CC1=C(C(=O)O)N2C(=O)[C@@H](NC(=O)C(N)c3ccccc3)[C@H]2SC1 (stereo partly drawn) | 3.91% (inactive)
CCCCS(=N)(=O)CCC(N)C(=O)O (stereo not drawn) | 2% (inactive)
O=C(O)C1CCCN(CCC=C(c2ccccc2)c2ccccc2)C1 (stereo not drawn) | -9.25% (inactive)

Biological target: Endonuclease 4 (Escherichia coli (strain K12)) (UniProt P0A6C1)
Experiment: Counterscreen for APE1 Inhibitors: qHTS Validation Assay for Inhibitors of Endonuclease IV (AID 1708); further: on the % scale 0 is the no-effect control and ±100 the full control effect
Conditions: E. coli endonuclease IV, DNA cleavage fluorescence; series mostly up to 57.1 µM; activity change, negative = inhibition: at the top concentration
Outline: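 2 nM enzyme was preincubated with compounds for 15 min at room temperature in 50 mM Tris-HCl pH 7.5, 50 mM NaCl, 2 mM MgCl2, 1 mM DTT, 0.01% Tween-20. 50 nM THF-abasic TAMRA/BHQ-2 duplex substrate started the reaction.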

SMILES | activity change, negative = inhibition
CC(C)NCC(O)c1ccc(NS(C)(=O)=O)cc1 (stereo not drawn) | -8.11% (inactive)
CCN1CCCC1CNC(=O)c1cc(S(N)(=O)=O)ccc1OC (stereo not drawn) | -4.66% (inactive)
CCN(CC)CC#CCOC(=O)C(O)(c1ccccc1)C1CCCCC1 (stereo not drawn) | -5.46% (inactive)
CC1=C(C(=O)O)N2C(=O)[C@@H](NC(=O)C(N)c3ccccc3)[C@H]2SC1 (stereo partly drawn) | -5.54% (inactive)
CCCCS(=N)(=O)CCC(N)C(=O)O (stereo not drawn) | -3.61% (inactive)
O=C(O)C1CCCN(CCC=C(c2ccccc2)c2ccccc2)C1 (stereo not drawn) | -4.26% (inactive)

Tested on: not listed separately
Experiment: qHTS for differential inhibitors of proliferation of Plasmodium falciparum line 7G8 (AID 1815);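 further: parasite growth measured after three days of incubation; plate controls were vehicle wells for no effect and reference inhibitor wells for full effect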
Conditions: Plasmodium falciparum 7G8 proliferation inhibition; series mostly up to 28.7 µM; activity change, negative = inhibition: at the top concentration

SMILES | activity change, negative = inhibition | Potency
CC(C)NCC(O)c1ccc(NS(C)(=O)=O)cc1 (stereo not drawn) | 5.3% (inactive) | 
CCN1CCCC1CNC(=O)c1cc(S(N)(=O)=O)ccc1OC (stereo not drawn) | 17.3% (inactive) | 
CC1=C(C(=O)O)N2C(=O)[C@@H](NC(=O)C(N)c3ccccc3)[C@H]2SC1 (stereo partly drawn) | 4.71% (inactive) | 
O=C(O)C1CCCN(CCC=C(c2ccccc2)c2ccccc2)C1 (stereo not drawn) | -17.2% (inactive) | 
